Compound activity as filed in PubChem.
Only some compounds are listed: those with a hit (about 1.6% of all), similar ones and a draw of the others.
GRK2 inh: inhibitors of human GRK2 displacing RNA aptamer. P25098. bead flow cytometry, FAM-aptamer displacement from GRK2. inhibition of aptamer binding, % at 10 µM. 330,000 compounds, 0.59% hits;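 active means inhibition of aptamer binding above 40%, roughly 3 SD of noise, on plates passing a quality check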;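 further: median bead fluorescence of bound FAM aptamer so fluorescent compounds give negative values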
VLA-4 inh: inhibition in a human VLA-4 binding assay | inhibition, % (about 7 µM as worked out from the volumes in the protocol) | P13612 | VLA-4 expressing cells, ligand binding flow cytometry | 330,000 compounds, 0.2% hits; in the data active means inhibition above about 50%
PREPL inhibitor: human PREPL enzyme inhibition; 320,000 compounds, 0.68% hits; AID 2751; inhibition, % at 5.96 µM; recombinant PREPL, fluorescence polarization activity-based probe; in the data active means inhibition above about 43%;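 further: 0% = enzyme with DMSO and 100% = wells lacking enzyme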
Target sequence (Q4J6C6 whole entry, looked up): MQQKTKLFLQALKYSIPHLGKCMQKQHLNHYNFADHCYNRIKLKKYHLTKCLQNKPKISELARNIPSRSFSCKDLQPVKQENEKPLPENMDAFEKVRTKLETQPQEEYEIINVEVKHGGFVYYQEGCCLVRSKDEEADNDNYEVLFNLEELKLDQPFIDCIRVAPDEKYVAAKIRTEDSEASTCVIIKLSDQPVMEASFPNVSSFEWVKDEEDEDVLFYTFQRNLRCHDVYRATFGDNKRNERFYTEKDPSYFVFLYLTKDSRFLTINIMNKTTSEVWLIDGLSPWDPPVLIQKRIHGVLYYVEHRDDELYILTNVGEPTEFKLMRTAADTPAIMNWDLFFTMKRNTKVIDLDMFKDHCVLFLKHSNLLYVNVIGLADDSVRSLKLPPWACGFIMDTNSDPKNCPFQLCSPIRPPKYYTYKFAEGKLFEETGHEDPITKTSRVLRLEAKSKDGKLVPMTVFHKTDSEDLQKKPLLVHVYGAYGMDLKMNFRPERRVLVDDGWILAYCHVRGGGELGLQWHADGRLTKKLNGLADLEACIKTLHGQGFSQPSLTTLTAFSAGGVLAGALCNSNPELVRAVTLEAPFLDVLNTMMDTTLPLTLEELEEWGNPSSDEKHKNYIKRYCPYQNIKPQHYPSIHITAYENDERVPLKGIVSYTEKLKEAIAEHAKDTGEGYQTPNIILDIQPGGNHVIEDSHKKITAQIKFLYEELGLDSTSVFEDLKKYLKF
GASC-1 inh: inhibitors of human GASC-1 (JMJD2C) demethylase; Q9H3R0; GST-JMJD2C(1-420) H3K9me3 demethylation, DELFIA europium; inhibition, % at 2.35 µM; 330,000 compounds, 0.069% hits; AID 2099;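 active means more than half of a compound's replicate wells show inhibition beyond 50%, single wells judged on their own value; inconclusive means some, but no more than half, of replicates pass 50% inhibition; inactive means no replicate passes 50% inhibition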;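 further: signal counts dimethyl H3K9 product captured on neutravidin plate; 0% = median of DMSO wells and 100% = 0.3 times that DMSO median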
DSG3 Ab inh: blocks pemphigus antibody binding to human desmoglein-3 | P32926 | DSG3-coupled beads, scFv-anti-DSG3-GFP binding, flow cytometry; hits give low values | binding (percent of control), % at 10 µM | 310,000 compounds, 0.48% hits | AID 588358;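 active means binding more than 3 SD below its plate's average and above zero; inconclusive means below that plate limit but binding exactly zero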;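 further: hits lower antibody fragment binding to DSG3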
GRK2 inh confirm: human GRK2 inhibition confirmation, cherry pick 1; shares compounds with GRK2 inh; AID 504451; 2,000 compounds, 4% hits; aptamer displacement, % at 10 µM; bead-bound GRK2, FAM-aptamer displacement, flow cytometry;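 active means aptamer displacement above 40%, near three times the noise of non-fluorescent compounds, on plates passing quality checks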;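 further: negative values mostly reflect intrinsic compound fluorescence rather than true enhancement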
FAM quench CP1: aptamer fluorescence quenching in GRK2 counter-screen; shares compounds with GRK2 inh; Carboxyfluorescein RNA aptamer on beads, flow cytometry quenching; hits give low values; fluorescence response (% of DMSO), % at 10 µM; 2,000 tested, under 10 active; AID 504580;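 active means compounds that quench the bead-bound fluorescent RNA probe, cutting fluorescence to under half of the solvent control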;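 further: counterscreen run without GRK2 so only probe quenching by compound is measured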
GRK2 CP2: confirmation of human GRK2 inhibitors binding RNA aptamer site; shares compounds with GRK2 inh; 360 tested, under 10 active; AID 504782; inhibition of aptamer binding, % at 10 µM; bead-bound GRK2, FAM-aptamer displacement, flow cytometry;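 active means inhibition of aptamer binding above 40%, about triple the noise seen with nonglowing compounds, on plates passing quality control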;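 further: negative values mostly come from compounds that fluoresce themselves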
FAM quench SP: counter-screen for GRK2 binding hits: quenchers of fluorescent RNA aptamer; 360 tested, under 10 active; AID 588494; shares compounds with GRK2 inh; carboxyfluorescein RNA aptamer beads, flow cytometry quenching; hits give low values; fluorescence response vs DMSO, % at 10 µM;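 active means response vs DMSO under 50%, meaning signal dropped by over half, treated as fluorescence quencher; inconclusive means no clear call, values can overlap the other calls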;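 further: labelled aptamer on streptavidin beads without GRK2 as a quench counter-screen; 100% = bead fluorescence of DMSO wells and lower means quenching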
The depositor's hits bear a star; u = inconclusive; x = not tested or not shown.

SMILES | GRK2 inh | VLA-4 inh | PREPL inhibitor | GASC-1 inh | DSG3 Ab inh | GRK2 inh confirm | FAM quench CP1 | others
NC(=O)C(=O)N/N=C/c1cccc(C(F)(F)F)c1 | 61* | 4 | 16 | 5 | 96 | 0 | 101
CN1CCCC(CC2Oc3ccccc3Sc3ccccc32)C1 (stereo not drawn) | 44* | 11 | -20 | -21 | 81 | x | x | GRK2 CP2=-9;FAM quench SP=101
Cc1cc(NC(=O)c2ccc(Cl)cc2)no1 | 71* | -6 | 5 | -3 | 104 | 0 | 95
COCCNC(=O)c1ccc2c(c1)S(=O)(=O)c1cc(Cl)ccc1C2=O | 2 | 0 | 9 | 9 | 106 | x | x
CCCOC(=O)c1cc(-c2ccc(/C=C3/C(=O)N(C)C(=O)C(C#N)=C3C)o2)ccc1Cl | 52* | -10 | 14 | x | 104 | 0 | 96
NC(=O)c1ccccc1OCC(=O)NS(=O)(=O)c1ccccc1 | 0 | -7 | -3 | 8 | 100 | x | x
O=C(CCN1C(=O)/C(=C/c2ccccc2)SC1=S)NNC(=O)c1cccnc1 | 0 | 21 | -71 | -1 | x | x | x
CN(C(=O)c1cccc(C#N)c1)c1nnc(-c2ccncc2)s1 | x | x | x | x | x | 0 | 107
OCCn1c(-c2ccc(F)cc2)csc1=Nc1ccccc1 | 0 | 8 | -13 | -3 | x | x | x
O=C(Cn1c(=O)c2cccn2c2ccccc21)Nc1ccc(F)cc1F | 0 | 0 | -2 | 5 | 114 | x | x
O=C(NCC1CCCN(C(=O)NCc2ccccc2)C1)c1ccc2c(c1)OCO2 (stereo not drawn) | 0 | 2 | -1 | 0 | 104 | -1 | 93
CCc1ccc(/C(C)=N/NC(=O)CNC(=O)/C=C/c2ccco2)cc1 | 42* | 1 | 2 | 6 | 64* | 12 | 91
Cc1ccc(/C=C/C(=O)NCCc2c[nH]c3ccccc23)o1 | 94* | -1 | -15 | -6 | 116 | 0 | 101
COc1ccc2c(Cl)c(C(=O)N/N=C/c3ccncc3)sc2c1 | 0 | 1 | -11 | -43 | 115 | x | x
COc1ccccc1/C=C/C(=O)NNC(=O)c1cccs1 | 2 | 23 | 2 | -6 | 98 | x | x
CCCC(=O)Nc1cccc(NC(=O)c2cccc([N+](=O)[O-])c2C)c1 | 1 | -3 | 9 | 10 | 93 | x | x
CC(C(=O)OCC(=O)N1CCN(c2ccccc2)CC1)N1C(=O)c2ccccc2C1=O (stereo not drawn) | 3 | 10 | 6 | x | u | -1 | 100
CCN(CC)CCCN(C(=O)c1cccs1)c1nc(-c2ccc(OC)cc2)cs1 | 0 | -5 | 10 | 9 | x | x | x
CCN1C(N(C)C)=NC[C@@H]1Cc1ccccc1 | 73* | -16 | 0 | 0 | 109 | -1 | 104
CC1CCCC(NCC(O)COC(c2ccc(F)cc2)c2ccc(F)cc2)C1C (stereo not drawn) | 0 | 30 | -39 | -6 | 89 | -5 | 102
O=C1CC(NC(=O)C(F)(F)F)c2cc3c(cc21)OCO3 (stereo not drawn) | 2 | 9 | 2 | -2 | 117 | x | x
CCCNc1nc(Cl)nc(NCc2cccnc2)n1 | 0 | 5 | 9 | -4 | 112 | x | x
CN(CC(=O)Nc1ccc(N2CCOCC2)cc1)CC(=O)Nc1ccccc1C#N | 0 | 3 | 3 | -10 | 96 | 0 | 94
COC(=O)/C=C1\N/C(=N/c2nc(C)c3cc(OC)ccc3n2)NC1=O | 55* | 2 | 5 | 15 | 96 | 12 | 97
CCOC(=O)c1ccc2nc(NC(=O)C(C)C)sc2c1 | 62* | 23 | 2 | 2 | 100 | -1 | 97
SMILES | GRK2 inh | VLA-4 inh | PREPL inhibitor | GASC-1 inh | DSG3 Ab inh | GRK2 inh confirm | FAM quench CP1 | others
COc1ccc(S(=O)(=O)NC2CCCCCC2)cc1C(N)=O | 0 | -5 | -2 | -14 | 100 | x | x
Cc1ccc(C(=O)NCC(c2ccc(F)cc2)N2CCOCC2)cc1 (stereo not drawn) | 1 | 3 | -18 | x | 98 | x | x
COC(=O)c1c(NC(=O)COC(=O)Cn2cnc3ccccc32)sc2c1CCCC2 | 0 | -5 | 0 | 4 | 94 | x | x
O=C(/C=C/c1ccco1)NCc1ccco1 | 60* | 5 | -2 | 2 | 80* | 0 | 93
Cn1c(=O)[nH]c(=O)c2c1nc(Br)n2CC(O)COc1ccccc1 (stereo not drawn) | 75* | 10 | -4 | 3 | 103 | -4 | 102
NNc1ccc2nnc(C(F)(F)C(F)(F)C(F)(F)F)n2n1 | 80* | 9 | 2 | 1 | 98 | 0 | 97
COc1ccc(CC(=O)Nc2nc(-c3ccc(F)c(F)c3)cs2)cc1 | 92* | 18 | -38 | 4 | x | 0 | 96
COC(=O)CNC(=O)COC(=O)Cc1ccc(Cl)cc1 | 3 | -15 | 5 | 13 | 92 | x | x
Cc1cc2nc3n(c2cc1C)CC1CC(C(=O)NCc2cccc(Br)c2)N(C)C31 (stereo not drawn) | 2 | 13 | -16 | -11 | 117 | x | x
CSCC[C@H](NC(=O)Cc1c(C)c2c(cc(C)c3c(C)coc32)oc1=O)C(=O)O | 97* | 5 | x | 0 | 98 | -5 | 95
CS(=O)(=O)N(Cc1ccccc1)c1ccc(C(=O)Nc2ccccc2Sc2ccccc2)cc1 | 4 | -9 | -33 | 0 | 98 | x | x
CC1(C(=O)NNC(=O)c2cccc([N+](=O)[O-])c2)CC1(Br)Br (stereo not drawn) | 40 | 6 | -19 | -19 | x | -4 | 101
O=C(CNS(=O)(=O)c1ccc2ccccc2c1)NCCc1ccccn1 | 2 | 0 | -6 | 5 | 99 | x | x
O=C(CCOc1ccccc1)Nc1ccnn1C1CCN(C(=O)CCC(F)(F)F)CC1 | 98* | -112 | 3 | 2 | 105 | 0 | 98
CC12C(=O)N(c3ccccc3C(=O)O)C(=O)C1C1C=CC2C1 (stereo not drawn) | 79* | -10 | 15 | 1 | 105 | 3 | 94
O=C(O)C1CC=CCC1C(=O)NCCCCc1ccccc1 (stereo not drawn) | 0 | 5 | 4 | 2 | 94 | x | x
CN(C)c1ccc2nc3ccc(=O)cc-3sc2c1 | x | x | x | x | 101 | x | x
CCn1cc(C(=O)N[C@H](C(=O)NC(C)(C)CO)C(C)C)c(=O)c2cc3c(cc21)OCO3 | 6 | 9 | 5 | -14 | 112 | x | x
